Reference: PubChem BioAssay (NCATS)
Inconclusive results are not listed. Calls of active or inactive are those of the source. Unless noted, calls follow the shape of the dose curve; as a rule, active = well fitted curve in the direction sought with a large enough effect; inconclusive = small, poorly fitted or top-dose-only effect, or another doubt; inactive = no such curve, though single readings can be large; an effect the other way counts as inactive or inconclusive.

Columns and labels:
[1] = Cell Viability - LYMP2-001 (AID 921);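 also: series mostly up to about 92 µM; 0% = DMSO only and full inhibition = tetraoctylammonium bromide control wells; nearly all actives have a fitted effect of over 70% in size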
In short: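 qHTS, 1536-well; lymphoblastoid cells, 24 hr compound, 37 C; ATP by CellTiter-Glo, 30 min RT; luminescence; Hill-fit AC50.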

[2] = MultiTox-Fluor Cytotoxicity Assay - LYMP1-001 - Dead Cells (AID 946)
In short: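 Seed 2500 LYMP1-001 cells/well, incubate 5 hr at 37 C; add compound, 16 hr at 37 C; add MultiTox-Fluor reagent, 60 min RT; read dead-cell fluorescence Ex/Em=485/520. Normalize to DMSO and 15 uM tetraoctylammonium bromide.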

[3] = MultiTox-Fluor Cytotoxicity Assay - LYMP1-001 - Live Cells (AID 947);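 also: 0% = DMSO only and full inhibition = tetraoctylammonium bromide control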
[4] = Cell Viability - LYMP1-002 - Assay at 16 hr (AID 948);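 also: 0% = DMSO alone and full effect = 92 µM tetraoctylammonium bromide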
In short: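 Acute cytotoxicity is scored as a concentration-dependent fall in intracellular ATP in a human lymphoblastoid line (LYMP1-002) after 16 hr compound exposure at 37 C, measured by luciferase luminescence.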

[5] = MultiTox-Fluor Cytotoxicity Assay - LYMP1-002 - Live Cells (AID 955); also: % is scaled to controls: 0 for no effect and ±100 for the full control effect
In short: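 LYMP1-002 lymphoblastoid cells; 2500 cells/well; 16 hr compound exposure, 37 C; MultiTox-Fluor reagent 60 min RT; live-cell fluorescence Ex/Em=405/510; qHTS concentration-response, Hill-equation AC50; tetraoctylammonium bromide positive control.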

[6] = MultiTox-Fluor Cytotoxicity Assay - LYMP1-003 - Dead Cells (AID 961); also: nearly all actives have a fitted effect of over 70% in size
In short: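 LYMP1-003 lymphoblastoid, 2500 cells/well, 5 hr settle then 16 hr cpd at 37 C; MultiTox-Fluor reagent 60 min RT; Ex/Em 485/520 dead-cell signal; norm. DMSO = 0%, 15 uM tetraoctylammonium bromide = 100%; Hill AC50.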

[7] = MultiTox-Fluor Cytotoxicity Assay - LYMP1-003 - Live Cells (AID 962);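 also: 0% = DMSO only and full loss = 92 µM tetraoctylammonium bromide; cytotoxic hits lower the live-cell protease signal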
In short: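 Readout: live-cell fluorescence (Ex/Em=405/510) from GF-AFC cleavage after 60 min MultiTox-Fluor reagent at room temperature. Lymphoblastoid LYMP1-003 cells, 16 hr compound treatment, 37 C. Concentration-response fitted to standard Hill equation for AC50.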

[8] = Cell Viability - LYMP1-003 - Assay at 24 hr (AID 963);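 also: plate controls were DMSO only for no effect and tetraoctylammonium bromide positive control for full effect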
In short: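 CellTiter-Glo luminescence (intracellular ATP) read after 24 hr, 37 C compound exposure of 2500 LYMP1-003 human lymphoblastoid cells/well in complete medium; qHTS concentration series; AC50 via standard Hill equation.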

[9] = Cell Viability - LYMP1-003 - Assay at 40 hr (AID 964); also: series mostly up to about 92 µM; % is scaled to controls: 0 for no effect and ±100 for the full control effect; nearly all actives have a fitted effect of over 60% in size
In short: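 LYMP1-003 lymphoblastoid cells, 2500/well; 5 hr preincubation, 40 hr compound exposure, 37 C; CellTiter-Glo 30 min RT; luminescence; Hill-fit AC50. Positive control tetraoctylammonium bromide.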

[10] = Cell Viability - LYMP2-003 (AID 965);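 also: cells exposed to compounds for 24 h before reading; 0% = DMSO only and full effect = 92 µM tetraoctylammonium bromide; nearly all actives have a fitted effect of over 50% in size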
In short: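 Acute cytotoxicity is scored as a concentration-dependent drop in intracellular ATP, measured by luciferase luminescence in human lymphoblastoid cells treated for 24 hours at 37 C. AC50 values derive from Hill-equation modelling.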

[11] = Cell Viability - LYMP2-004 (AID 966);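 also: plate controls were DMSO only for no effect and tetraoctylammonium bromide control for full effect; nearly all actives have a fitted effect of over 65% in size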
In short: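 Luminescent ATP read-out (CellTiter-Glo, 30 min RT) after 24 hr compound exposure at 37 C; 2500 lymphoblastoid cells/well, complete medium. Decrease in ATP = cytotoxicity; AC50 from standard Hill model.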

[12] = Cell Viability - LYMP2-005 (AID 967);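 also: series mostly up to about 92 µM; plate controls were DMSO only for no effect and 92 µM tetraoctylammonium bromide control for full effect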
In short: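 qHTS viability screen in LYMP2-005 cells: 24 h at 37 C with compound, ATP luminescence via CellTiter-Glo, AC50 from Hill curves.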

[13] = Cell Viability - LYMP2-009 (AID 968);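 also: series mostly up to about 92 µM; 0% = DMSO alone and the full-kill end = tetraoctylammonium bromide at 92 µM; nearly all actives have a fitted effect of over 55% in size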
[14] = Cell Viability - LYMP2-011 (AID 969);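 also: cells exposed to compound for 24 hours; 0% = DMSO only and full inhibition = 92 µM tetraoctylammonium bromide; nearly all actives have a fitted effect of over 60% in size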
In short: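 Luminescent ATP read-out (CellTiter-Glo, 30 min RT) after 24 hr compound exposure at 37 C in human lymphoblastoid cells, 2500 cells/well. Decreasing ATP indicates cytotoxicity; AC50 from standard Hill fit.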

[15] = Cell Viability - LYMP2-013 (AID 970);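 also: series mostly up to about 92 µM; 0% = DMSO only and full inhibition = tetraoctylammonium bromide control; nearly all actives have a fitted effect of over 55% in size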
In short: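 CellTiter-Glo luminescence (cellular ATP) read after 30 min at RT. Cells: human lymphoblastoid line, 2500/well, 24 hr compound exposure at 37 C. Tetraoctylammonium bromide positive control; AC50 via standard Hill fit of qHTS titrations.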

[16] = Cell Viability - LYMP2-015 (AID 971);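 also: 0% = DMSO only and full effect = 92 µM tetraoctylammonium bromide; nearly all actives have a fitted effect of over 55% in size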
In short: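 qHTS cytotoxicity: 2500 cells/well, 5 hr 37 C, compound 24 hr 37 C, CellTiter-Glo 30 min RT, luminescence. Loss of ATP = toxicity; AC50 via standard Hill fit.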

[17] = Cell Viability - LYMP2-017 (AID 972);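 also: series mostly up to about 92 µM; cells exposed to compound for 24 hours at 37 °C; % is scaled to controls: 0 for no effect and ±100 for the full control effect; nearly all actives have a fitted effect of over 55% in size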
In short: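 Luminescent ATP read-out (CellTiter-Glo, 30 min RT) reports viable cell number. Cells: human lymphoblastoid line, 2500 per well, 5 hr preincubation, 24 hr compound exposure at 37 C. AC50 is derived from qHTS concentration-response data using the standard Hill model.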

[18] = qHTS assay for small molecule agonists of the antioxidant response element (ARE) signaling pathway measured by Nrf2-dependant transcriptional activity - cell viability counter screen (AID 720653; active = well fitted curve in the direction sought with a large enough effect in the repeat runs; an effect the other way counts as inactive or inconclusive; also: % is scaled to controls: 0 for no effect and ±100 for the full control effect); conditions: ARE-bla HepG2 viability, CellTiter-Glo ATP luminescence, 16 h; hits give low values
In short: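 ARE-bla HepG2 cells (2,000/well) rested 5 hrs at 37C/5% CO2, then exposed to compounds in DMSO for 16 hrs. Viability was read in the same wells as intracellular ATP by luminescence, 30 min at room temperature after reagent addition.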

[19] = qHTS assay for cell viability of HEK293 cells (AID 743288); conditions: ATP luminescence (CellTiter-Glo), 18 h, hits give low values; also: % is scaled to controls: 0 for no effect and ±100 for the full control effect; nearly all actives have a fitted effect of over 50% in size
In short: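 Quantitative high-throughput screen: compounds were pinned onto parental HEK293 cells (2,000 per well) after a minimum 5 h settling at 37 C, incubated 18 h at 37 C, and intracellular ATP measured by luciferase luminescence.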

[20] = qHTS assay for cell viability of the p53RE-bla HCT-116 cell line (AID 743292)
In short: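 Readout: CellTiter-Glo luminescence after 30 min RT. Treatment: compounds in DMSO, 16 h, 37 C. Cells: CellSensor p53RE-bla HCT-116, 4,000/well, preincubated 5 h.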

Measured: max response

CN(C)CCOC(c1ccccc1)c1ccccc1 (tested in a mixture with another compound)
inactive: [1] | [2] | [3] | [4] | [5] | [6] | [7] | [8] | [9] | [10] | [11] | [12] | [13] | [14] | [15] | [16] | [17] | [18] -6.81% | [19] 3.64% | [20]
